From PubChem BioAssay AID1851 (National Center for Advancing Translational Sciences (NCATS), 2009)
The campaign covered roughly 16,000 compounds. About 5,100 (32%) were called active. Not shown: some 25% with an inconclusive outcome. This is one part of the list. Unmarked numbers belong to inactive results. The call rests on the fitted dose curve; in most records, active means well fitted curve in the direction sought with a large enough effect; inconclusive means small, poorly fitted or top-dose-only effect, or effect the other way; inactive means no such curve, though single readings can be large or run the other way.

Each compound was assayed against Cytochrome P450 3A4 (Homo sapiens) (UniProt P08684) (assay: Cytochrome panel assay with activity outcomes). Conditions: recombinant CYP, pro-luciferin dealkylation, luminescence, p450-cyp3a4; series mostly up to 57.1 µM.
On the % scale 0 is the no-effect control and ±100 the full control effect.

Sequence of Cytochrome P450 3A4 (Homo sapiens) (P08684 whole entry, looked up): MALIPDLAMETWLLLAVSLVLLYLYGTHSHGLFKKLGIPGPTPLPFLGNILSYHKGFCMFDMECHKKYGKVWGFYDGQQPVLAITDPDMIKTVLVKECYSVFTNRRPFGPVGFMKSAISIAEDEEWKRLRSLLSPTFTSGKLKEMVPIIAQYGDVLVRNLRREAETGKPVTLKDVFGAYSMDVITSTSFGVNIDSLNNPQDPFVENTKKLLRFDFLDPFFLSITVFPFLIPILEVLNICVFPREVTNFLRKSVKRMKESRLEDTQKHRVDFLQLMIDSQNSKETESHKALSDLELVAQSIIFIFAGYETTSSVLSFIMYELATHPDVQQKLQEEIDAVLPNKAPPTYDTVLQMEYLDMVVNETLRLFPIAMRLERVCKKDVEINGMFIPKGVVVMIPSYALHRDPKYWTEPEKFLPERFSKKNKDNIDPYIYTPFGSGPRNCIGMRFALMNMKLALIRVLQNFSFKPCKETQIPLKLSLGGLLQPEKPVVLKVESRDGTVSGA

| SMILES | AC50 | activity, negative = inhibition |
| --- | --- | --- |
| Cc1ccc(C(=O)N/N=C/c2cc(C)n(-c3ccc(Br)cc3)c2C)cc1[N+](=O)[O-] | inactive | – |
| CCC(NC(=O)C1(C)CC1(Br)Br)c1ccc(C)cc1 (configuration not stated) | 3.98 µM (active) | – |
| O=C(O)C[C@H]1OCC=C2C[N@@+]3([O-])CC[C@]45c6ccccc6N[C@@H]4[C@@H]1[C@H]2C[C@H]53 | – | -0.0687% [at 11.4 µM] |
| CNc1nc(-c2cccc(C#N)c2)nc2ccccc12 | 10 µM (active) | – |
| COCC(=O)N1CCC2(CCN(Cc3ccccc3OC)CC2)CC1 | inactive | – |
| O=S(=O)(O)c1ccc2c(N=Nc3cccc4ccccc34)c(O)c(S(=O)(=O)O)cc2c1 | – | 5.97% [at 11.4 µM] |
| Cc1cc2nc3c(=O)[nH]c(=O)nc-3n(CC(O)C(O)C(O)CO)c2cc1C (configuration not stated) | – | -18.2% [at 25.6 µM] |
| CC(C)/C(=N/[N+](C)(C)C)c1ccccc1 | – | -14.9% [at 11.4 µM] |
| COc1ccc(C(=O)NCc2ccc(-c3nc4ccccc4s3)cc2)cc1 | 2.51 µM (active) | – |
| Cc1cc(C)cc(N2C(=O)CC(Sc3nnnn3-c3ccccc3)C2=O)c1 (configuration not stated) | 2 µM (active) | – |
| Cc1cnn(-c2cc(N/N=C/c3ccccc3)ncn2)c1 | inactive | – |
| Cc1cccc2c1OCC/C2=N\NC(=O)COc1ccccc1Cl | inactive | – |
| COc1ccc(/C(C)=N/NC(=O)c2ccc(N(C)C)cc2)cc1 | inactive | – |
| COc1ccccc1CCn1c(=O)c(-c2ccc(Cl)cc2)nc2cncnc21 | 3.98 µM (active) | – |
| CCNCCCNCCCNCCCNCC | inactive | – |
| Cc1ccc(C(c2nnnn2C2CCCC2)N2CCN3CCCC3C2)cc1 (configuration not stated) | 14.1 µM (active) | – |
| CCOC(=O)c1c(NC(=O)CCC(=O)N2CCOCC2)sc2c1CC(C)(C)OC2 | 12.6 µM (active) | – |
| CCNC(=O)c1ccc(-n2nc(C)cc2-c2ccccc2)cc1 | inactive | – |
| O=C(NCCCn1ccnc1)Nc1ccc(Cl)cc1 | 0.398 µM (active) | – |
| COc1ccc(C(=O)N2CCC3(CC2)CN(C(=O)NC(C)C)C3)cc1 | inactive | – |
| CC(C)(C)NC[C@H](O)COc1cccc2[nH]c(=O)[nH]c12 | inactive | – |
| Cc1cccc(CNc2ncnc3ccc(-c4ccoc4)cc23)c1 | 3.98 µM (active) | – |
| CCN1CCCC1CNC(=O)CSCc1nc(-c2ccccc2C)oc1C (configuration not stated) | 6.31 µM (active) | – |
| N#CC(c1ccc(Cl)cc1)(c1ncc(C(F)(F)F)cc1Cl)N1CCOCC1 (configuration not stated) | 12.6 µM (active) | – |
| CCOC(=O)Cn1nnc2c(sc3nc4c(c(-c5ccc(Cl)cc5)c32)CCC4)c1=O | inactive | – |
| CC(=O)Nc1ccc(N2C(=O)CC(c3ccccc3)CC2=O)cc1 | – | 1.08% [at 2.29 µM] |
| CN(Cc1ccccc1)c1nc(-c2ccc([N+](=O)[O-])cc2)nc2ccccc12 | 1.12 µM (active) | – |
